rTrxR1 inhibitor: inhibitors of rat thioredoxin reductase 1; O89049; recombinant rTrxR1, NADPH fluorescence consumption, selenite substrate; Potency, µM (series often up to 114 µM), inactives show at the highest dose activity change, negative = inhibition, usual class: inhibitors; 390,000 tested, 1% active; note: potency is the fitted concentration of half-maximal effect; % is set by controls: 0 for no effect and ±100 for the full control effect; nearly all actives have a fitted effect of over 65% in size
Target sequence (O89049 whole entry, looked up): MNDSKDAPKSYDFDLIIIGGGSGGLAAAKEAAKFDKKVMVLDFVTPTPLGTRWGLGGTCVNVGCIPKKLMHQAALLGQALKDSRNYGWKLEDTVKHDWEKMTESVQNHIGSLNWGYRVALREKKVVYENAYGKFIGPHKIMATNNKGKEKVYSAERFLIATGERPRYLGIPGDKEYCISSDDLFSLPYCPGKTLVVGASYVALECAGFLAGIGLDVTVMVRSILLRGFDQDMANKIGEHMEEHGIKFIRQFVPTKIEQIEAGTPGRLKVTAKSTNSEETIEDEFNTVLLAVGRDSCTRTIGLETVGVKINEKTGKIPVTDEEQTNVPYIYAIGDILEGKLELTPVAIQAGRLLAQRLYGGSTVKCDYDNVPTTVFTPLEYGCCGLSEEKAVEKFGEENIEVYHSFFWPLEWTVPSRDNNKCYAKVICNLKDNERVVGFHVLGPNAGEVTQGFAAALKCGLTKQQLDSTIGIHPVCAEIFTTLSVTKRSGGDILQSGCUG
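Rat TrxR1 (90 nM in the dispensed reagent) was pre-reduced with 400 uM NADPH for 5 min at room temperature, then incubated with compound for 15 min. After 400 uM selenite was added, NADPH fluorescence (Ex 340/Em 450 nm) was followed for 8 min.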
TrxR1 substrate: substrates of rat thioredoxin reductase 1; Potency, µM (titrated, usually from 114 µM), without a hit: at the highest dose activity change, negative = substrate turnover; O89049; purified TrxR1 substrate turnover, NADPH consumption readout; 390,000 tested, 0.01% active; note: potency is the fitted concentration of half-maximal effect; % is set by controls: 0 for no effect and ±100 for the full control effect; nearly all actives have a fitted effect of over 50% in size
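Rat TrxR1, dispensed at 90 nM, was prereduced with 400 uM NADPH (final) for 5 min at ~22 deg C, then incubated with compound 15 min before 400 uM selenite. A first-read NADPH fluorescence drop versus no-compound background flagged substrates.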
N370S GC: inhibits or activates N370S mutant glucocerebrosidase | 330,000 tested, 0.092% active | AID 2101 | Potency, µM (titrated, usually from 59.4 µM), for inactives: at the top dose activity change, negative = inhibition, actives largely listed as inhibitors | P04062 | N370S GC spleen homogenate, 4MU-glucoside fluorescence;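 note: potency is the fitted concentration of half-maximal effect; 0% = full enzyme activity and -100% = no enzyme basal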
Pin1 inh: blocks the human prolyl isomerase Pin1; Q13526; Pin1 FP peptide displacement, HiFluor488, 10 min; Potency, µM (doses to about 115 µM), for inactives: at the highest dose activity, negative = inhibition, usual class: inhibitors; 390,000 tested, 0.009% active; active = well fitted inhibition curve with a large enough effect in the polarisation, with a control signal flat, not every such curve was filed as active; inconclusive = small, poorly fitted or top-dose-only effect, or effect the other way, or a change in a side signal; inactive = no such curve, though single readings can be large or run the other way; the % refers to the polarisation; note: potency is the fitted concentration of half-maximal effect; % is set by controls: 0 for no effect and ±100 for the full control effect
Target sequence (Q13526 whole entry, looked up): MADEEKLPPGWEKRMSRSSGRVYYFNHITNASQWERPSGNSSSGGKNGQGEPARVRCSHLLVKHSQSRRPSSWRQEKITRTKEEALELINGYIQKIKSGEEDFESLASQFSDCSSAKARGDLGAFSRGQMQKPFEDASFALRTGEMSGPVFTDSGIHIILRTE
AT treatment: potential ataxia-telangiectasia treatments restoring KAP-1 phosphorylation; F2112 A-T fibroblasts, KAP-1 phosphorylation AlphaLISA; neocarzinostatin DNA damage 30 min before lysis; Potency, µM (doses to about 57.5 µM), without a hit: top-dose activation, usual class: activators; 320,000 tested, 0.19% active; AID 485349; note: potency is the fitted concentration of half-maximal effect; % of control where 0% means no effect; nearly all actives have a fitted effect of over 45% in size
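hTERT-immortalized A-T patient fibroblasts (F2112), 500 cells/well in OPTI-MEM, 1% FBS, got compounds for 60 min, then NCS for 30 min at 37C. Lysates were then assayed for phospho-KAP-1 by AlphaLISA (anti-pKAP1 donor, anti-KAP1 acceptor beads), 6 hr at 25C.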
pAkt inh: Akt phosphorylation inhibition; 360,000 tested, 0.32% active; AID 651550; Neuro2A IGF-stimulated pAkt S473 HTRF, 20 min; stronger effect = lower value; activity change, % for hits at 50 µM; in the data active = activity change below about -80%; inconclusive = mostly about -51% to -80%; note: % is set by controls: 0 for no effect and ±100 for the full control effect
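Neuro2A cells (4,500/well, DMEM with 0.5% FBS) were treated with compound at a single 50 µM final concentration, stimulated with 6 nM IGF for 20 min at 37 °C, and lysed. Phospho-Akt Ser473 was read by HTRF as 665/615 ratio ×10^4.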
Numbers without * were called inactive; i = inactive; u = inconclusive; x = not tested or not shown; ! = not confirmed by another sample; [ ] = remark or other dose. An excerpt weighted towards active compounds, which were near 1.4% of everything screened. Unless noted, calls come from the whole dose curve; as a rule, active = well fitted curve in the direction sought with a large enough effect; inconclusive = small, poorly fitted or top-dose-only effect, or another doubt; inactive = no such curve, though single readings can be large; an effect the other way counts as inactive or inconclusive.

SMILES	rTrxR1 inhibitor	TrxR1 substrate	N370S GC	Pin1 inh	AT treatment	pAkt inh
CN1C(=O)C(=Cc2ccc(Sc3ccccc3)o2)C(=O)N(C)C1=S	20µM*	-3%	x	29%	x	i
O=[N+]([O-])c1ccc(Cl)c([N+](=O)[O-])c1	2.8µM*	1%	-2%	12%	1%	i
CCc1ccc(N2C(=O)NC(=O)/C(=C\c3cccn3CCOc3ccc(C(C)C)cc3)C2=O)cc1	-10%	-1%	-7%	35%	6%	i
O=C1C(=O)c2ccccc2-c2ccccc21	10µM*	3.2µM*	20%	x	5%	i
O=C1NC(=O)C(=Cc2cc(Cl)ccc2OCc2ccc(C(=O)O)cc2)C(=O)N1	10µM*	3%	10%	-11%	-2%	i
CCN1C(=O)NC(=O)/C(=C\c2cn(CC(=O)N3CCCCC3C)c3ccccc23)C1=O (configuration not stated)	20µM*	-5%	-2%	u	2%	i
CN1CCN(c2ccc([N+](=O)[O-])c3no[n+]([O-])c23)CC1	-39%	7%[57.1 µM]	-4%	u	16µM*	i
O=C(Cc1ccccc1)NC(Oc1ccccc1Cl)C(Cl)(Cl)Cl (configuration not stated)	u	10%[57.1 µM]	-3%	-1%	-9%	i
O=c1c2ccccc2[se]n1-c1ccccc1	28µM*!	u	22µM*!	-1%	-4%	i
C=C1C(C)C2C(Cc3ccccc3)NC(=O)C23C(OC(C)=O)C=CC(C)(O)CC(C)CC=CC3C1O (configuration not stated)	17%[57.1 µM]	15%[57.1 µM]	x	-10%	x	i
O=C1NC(=O)C(=Cc2ccc(OCCOc3ccc([N+](=O)[O-])cc3)cc2)C(=O)N1	35µM*	-5%	-8%	0%	-1%	i
CCCCCC1CC(CC#CCN2CCOCC2)C(=O)O1 (configuration not stated)	45µM*	-3%	3%	-9%	-1%	i
CC(=NCCCN1CCCCC1)c1c(O)n(Cc2ccccc2)c(=O)[nH]c1=O	0%[57.1 µM]	11%[57.1 µM]	24%	12%	5%	-116%*
O=[N+]([O-])/C=C/c1ccc2c(c1)OCO2	10µM*	12%[57.1 µM]	x	x	x	x
O=C(N/N=C/c1c(O)n(-c2ccccc2)c(=S)[nH]c1=O)c1ccccc1	3%[57.1 µM]	0%[57.1 µM]	3%	5%	8%	i
Cl/C=C\Cl	x	x	5%	x	x	x
CC(=O)Oc1c2c(c(CC=C(C)C)c3c1C(=O)C1=CC4CC5C(C)(C)OC(C/C=C(\C)C(=O)O)(C4=O)[C@]15O3)OC(C)(CCC=C(C)C)C=C2 (some centres not stated)	x	x	-2%	x	x	x
NC(=O)OCCCc1ccccc1	7%	1%	x	2%	x	i
O=[N+]([O-])c1ccc(O)c([N+](=O)[O-])c1	-14%	-12%	-29%	-11%	x	i
COc1ccc(C=O)cc1OC	x	x	14%	x	x	x
Cc1ccc(/C=C2\C(=O)NC(=O)N(CCc3ccc(F)cc3)C2=O)s1	-14%[57.1 µM]	8%	1%	13%	-3%	i
C=CCN1CCc2cccc3c2C1Cc1ccc(O)c(O)c1-3 (configuration not stated)	u	x	4%	x	x	x
Clc1nc(Cl)nc(Cl)n1	x	x	0%	x	x	x
O=C(Cl)C(Cl)(Cl)Cl	x	x	-11%	x	x	x
Cc1ccc2cc(C=C(C#N)C#N)c(Cl)nc2c1	25µM*	-3%	22%	u	-4%	i
SMILES	rTrxR1 inhibitor	TrxR1 substrate	N370S GC	Pin1 inh	AT treatment	pAkt inh
COc1ccc2c(c1)c(CCN1CCOCC1)c(C)n2C(=O)c1cccc(Cl)c1Cl	19%[57.1 µM]	4%[57.1 µM]	13µM*	x	x	x
O=C1NC(=O)C2(CCCc3ccc(N(CCCl)CCCl)cc32)N1 (configuration not stated)	20µM*	3%	x	u	x	i
COc1cc(/C=C2\C(=O)NC(=O)N(c3ccccc3)C2=O)c([N+](=O)[O-])cc1OC	7.1µM*	7%[57.1 µM]	8%	-7%	1%	i
O=C1NC(=O)N(Cc2ccccc2)C(=O)/C1=C/c1cnc(-c2ccccc2)nc1	6.3µM*	-2%[57.1 µM]	4%	u	-2%	i
CCOC(=O)C1C(=O)N(C)C2(C)CC1c1ccccc1O2 (configuration not stated)	-4%[57.1 µM]	-4%[57.1 µM]	1%	0%	-1%	-114%*
Oc1cccc(/C=N/NP(=S)(c2ccccc2)c2ccccc2)c1	4%	-7%	x	3%	9%	-117%*
C=CCN1C(=O)/C(=C/c2ccc3c(c2)CCCN3CCC)C(=O)NC1=S	10µM*	0%[57.1 µM]	-9%	34%	5%	i
CN(C(=O)Cc1ccc(Cl)c(Cl)c1)C(CN1CCCC1)c1cccc(N=C=S)c1 (configuration not stated)	x	x	-6%	x	x	x
CC(=NCCC1=CCCCC1)c1c(O)[nH]c(=O)[nH]c1=O	3%	-5%	-1%	-5%	7%	-121%*
Cc1ccc(N2C(=O)NC(=O)/C(=C/c3ccc(OC(=O)c4cccs4)cc3)C2=O)cc1	32µM*	-2%	0%	3%	-1%	i
O=C1C(=O)c2cccc3cccc1c23	26%	9%	4%	2%	17%	i
Oc1c(C(Nc2cccnc2)c2ccccc2F)ccc2cccnc12 (configuration not stated)	1.4µM*	1%	x	x	x	x
COc1ccc(OC)c(N2C(=O)/C(=C/c3ccco3)C(=O)NC2=S)c1	28µM*	-10%	-4%	u	-23%	i
Cc1c(C=C2C(=O)N(C)C(=S)N(C)C2=O)c2ccccc2n1CC(=O)NCC1CCCO1 (configuration not stated)	13µM*	-10%	-15%	u	5%	i
[O-][Cl+2]([O-])O	x	x	-7%	x	x	x
CCc1nn2c(=O)c(C)c(N3CCNCC3)nc2s1	x	x	x	1%	x	x
O=[N+]([O-])C(Br)Br	x	x	-8%	x	x	x
O=C1NC(=O)N(c2ccccc2)C(=O)/C1=C/c1ccc2c(c1)Cc1ccccc1-2	x	x	0%	x	7%	x
O=C(N/N=C/c1c(O)n(Cc2ccc(F)cc2)c(=O)[nH]c1=O)c1ccccc1	1%[57.1 µM]	2%[57.1 µM]	-8%	2%	0%	i
CCN1C(=O)/C(=C\c2ccc([N+](=O)[O-])s2)C(=O)NC1=S	x	x	-8%	x	7%	x
N#CC(C#N)=Cc1ccc(C=C(C#N)C#N)cc1	7.9µM*	-5%	-2%	64%	-4%	i
O=C1NC(=O)C2C1C1(Cl)C(Cl)=C(Cl)C2(Cl)C1(Cl)Cl (configuration not stated)	19%[57.1 µM]	10%[57.1 µM]	x	-2%	x	i
O=C1NC(=S)N(c2ccc(F)cc2)C(=O)/C1=C/c1ccco1	x	x	-4%	x	0%	x
CN(C(=O)Cc1ccc(Cl)c(Cl)c1)[C@H](CN1CCCC1)c1cccc(N=C=S)c1	x	x	-18%	x	x	x
CCOc1cc(/C=C2\C(=O)NC(=O)N(CCc3ccc(F)cc3)C2=O)ccc1O	11µM*	-5%	-1%	u	29%	i
